Gal4-VP16 FLuc – Gal4-VP16 reporter inhibition counter-screen | Drosophila S2 Gal4-VP16 UAS-luciferase, luminescence, 20 h | Potency, µM (doses to about 53.6 µM), for inactives: at the highest dose activity, negative = inhibition, actives largely listed as inhibitors | actives 3.5% (n = 310,000);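 further: Gal4-VP16 expression switched on by copper sulfate through the metallothionein promoter; potency means the concentration at half of the fitted maximal effect; on the % scale 0 is the no-effect control and ±100 the full control effect; nearly all actives have a fitted effect of over 50% in size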
CBFb RUNX1 block – CBF-beta/RUNX1 interaction disruption | Q01196+Q13951 | AlphaScreen CBFb-His/RUNX1-biotin binding, biochemical | Potency, µM (doses to about 59.8 µM), inactives show at the top dose activity, negative = inhibition, most hits filed as inhibitors | 230,000 tested, under 10 active; further: % of control where 0% means no effect
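His-tagged CBF-beta and biotinylated RUNX1 (30 nM each) were premixed 20 min at room temperature, exposed to compound for 15 min, then given nickel-chelate and streptavidin AlphaScreen beads (50 ng each). After 90 min, AlphaScreen signal was read.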
Six1-Eya2 blk – inhibitors of human Six1/Eya2 interaction; Q15475+O00167; AlphaScreen GST-Six1/His-Eya2 binding, biochemical; active compounds read low; activity change, % (concentration not given with the values); actives 0.56% (n = 360,000); in the data active means activity change below about -65%; inconclusive means mostly about -30% to -63%; further: on the % scale 0 is the no-effect control and ±100 the full control effect
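Compounds are tested against tagged Six1 and Eya2 proteins bridged by glutathione donor and nickel acceptor beads; after a one-hour incubation at 37 °C without light, AlphaScreen emission is recorded.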
CtBP-E1A blk – inhibitors of CtBP/E1A interaction; AlphaScreen GST-E1A/His-CtBP binding, 1536-well; active compounds read low; activity change, % (test concentration not listed); actives 0.49% (n = 340,000); AID 651724; in the data active means activity change below about -65%; inconclusive means mostly about -30% to -63%; further: on the % scale 0 is the no-effect control and ±100 the full control effect
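Protein mix (5X: 125 nM each GST-E1A, His-CtBP) was incubated with pinned compound 2 h at 37 deg C in dark, in 50 mM Tris pH 8.0 buffer with 300 mM NaCl. Glutathione donor and nickel acceptor beads followed; AlphaScreen signal read after 1 h.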
RORg inh – inhibitors of mouse ROR gamma transcriptional activity | P51450 | Drosophila S2 Gal4-RORgamma UAS-luciferase reporter, 20 h | Potency, µM (titrated, usually from 53.6 µM), without a hit: top-dose activity change, negative = inhibition, usual class: inhibitors | actives 5.4% (n = 310,000) | AID 2551; further: potency means the concentration at half of the fitted maximal effect; on the % scale 0 is the no-effect control and ±100 the full control effect; nearly all actives have a fitted effect of over 60% in size
Target sequence (P51450 whole entry, looked up, the tested form may be a part): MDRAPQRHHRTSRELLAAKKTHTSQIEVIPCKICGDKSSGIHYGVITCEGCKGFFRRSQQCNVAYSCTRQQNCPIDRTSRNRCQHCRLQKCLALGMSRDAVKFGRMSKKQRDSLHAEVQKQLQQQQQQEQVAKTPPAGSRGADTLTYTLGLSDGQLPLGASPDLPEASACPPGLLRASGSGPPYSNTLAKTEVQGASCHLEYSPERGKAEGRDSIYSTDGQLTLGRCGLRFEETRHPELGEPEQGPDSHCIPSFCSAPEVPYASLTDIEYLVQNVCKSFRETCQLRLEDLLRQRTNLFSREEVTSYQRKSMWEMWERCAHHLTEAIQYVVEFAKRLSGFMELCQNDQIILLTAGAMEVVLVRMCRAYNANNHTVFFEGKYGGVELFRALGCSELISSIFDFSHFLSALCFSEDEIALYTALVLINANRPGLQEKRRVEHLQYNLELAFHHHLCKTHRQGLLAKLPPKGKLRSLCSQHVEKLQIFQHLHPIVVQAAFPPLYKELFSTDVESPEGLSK
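A Gal4/UAS one-hybrid system in insect cells: metallothionein-promoter Gal4–ROR gamma fusion plus Photinus luciferase reporter. Copper sulfate 700 uM final, 20 hr ambient incubation, luminescent detection after 10 min with reagent.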
MBNL1 CUG block – blocks human MBNL1 binding to CUG repeat RNA | Q9NR56 | actives 0.036% (n = 280,000) | AID 2675 | TR-FRET MBNL1-His/biotin-(CUG)12 binding, 665/545 ratio | Potency, µM (highest dose often 57.5 µM), for inactives: at the highest dose activity change, negative = inhibition, most hits filed as inhibitors; active means well fitted inhibition curve with a large enough effect in the signal ratio, with a control signal flat, not every such curve was filed as active; inconclusive means small, poorly fitted or top-dose-only effect, or effect the other way, or a change in a side signal; inactive means no such curve, though single readings can be large or run the other way; the % refers to the signal ratio; further: potency means the concentration at half of the fitted maximal effect; on the % scale 0 is the no-effect control and ±100 the full control effect
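Ratiometric TR-FRET (665 over 545 nm, excitation 340 nm) tracks disruption of MBNL1-His/biotin-(CUG)12 complex after 60 min at room temperature, with compounds at 92 nM to 58 uM final.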
* marks the source's active call; other numbers are inactive results; ? = inconclusive; . = not tested or not shown; [ ] = dose if it differs, or a comment. Only some compounds are listed: those with a hit (about 5.5% of all), similar ones and a draw of the others. Unless noted, the call rests on the fitted dose curve; in most records, active means well fitted curve in the direction sought with a large enough effect; inconclusive means small, poorly fitted or top-dose-only effect, or another doubt; inactive means no such curve, though single readings can be large; an effect the other way counts as inactive or inconclusive.

SMILES | Gal4-VP16 FLuc | CBFb RUNX1 block | Six1-Eya2 blk | CtBP-E1A blk | RORg inh | MBNL1 CUG block
CC(=O)c1cccc(NC(=O)N2CCCC(C(=O)c3cc(F)ccc3F)C2)c1 (stereo unspecified) | -8% | -2% | 1 | 2 | ? | 9%
O=C(Cc1cccc2ccccc12)Nc1nnc(-c2cccc([N+](=O)[O-])c2)s1 | 2% | 2%[2.36 µM] | 0 | -20 | -17% | -18%
C[C@@H](C(=O)O)c1ccc(N2Cc3ccccc3C2=O)cc1 | 2µM* | -8%[21.7 µM] | . | . | 1.1µM* | .
Cc1cc(N2CCN(c3nc4ccccc4s3)CC2)n2ncnc2n1 | 11µM* | -1% | -9 | -15 | ? | 8%
COc1ccccc1NC(=O)CCC(=O)Nc1cc(OC)c(NC(=O)c2cccs2)cc1OC | -9% | . | -95* | -93* | -4% | 4%
O=C(CC(=O)N1CCOCC1)N1CCOCC1 | . | . | 0 | 5 | . | .
Cc1nc2ccccc2n1Cc1n[nH]c(=S)n1-c1ccc(Cl)cc1 | -20% | -2% | -9 | -13 | ? | -6%
CCCN1CNC(=S)N(c2ccccc2OC)C1 | -23% | -2% | 8 | -12 | ? | -8%
COC(=O)c1ccc(C(=O)N(C)C2CCCN(Cc3ccccc3F)C2)nc1 (stereo unspecified) | -16% | . | -4 | 9 | -2% | -4%
O=C(CSc1nnc(-c2ccco2)o1)c1ccccc1Cl | ? | -2% | 5 | 0 | 4µM* | 9%
COCc1nnc(NC(=O)CSc2ccccc2)s1 | -27% | 11% | 6 | 3 | ? | 2%
Cc1c(Cl)cccc1NC(=S)NCc1ccc(Cl)cc1 | . | . | 6 | 1 | . | .
CCc1ccccc1OCC(=O)Nc1nc(-c2cccnc2)cs1 | 11µM* | ? | -27 | -12 | 3.2µM* | .
Cc1cc(C)c(CN2CCN(C(=O)CC[C@H]3O[C@@H](n4cnc5c(NC(=O)c6ccccc6)ncnc54)[C@H](O)[C@@H]3O)CC2)c(C)c1 | . | . | -1 | -11 | . | .
CCS(=O)(=O)c1c([N+](=O)[O-])ncn1C | 10µM* | 24% | 2 | . | ? | ?
O=C1c2cccc3c2N(CCC3)C(=O)C1(F)c1ccccc1 (stereo unspecified) | . | . | 7 | -13 | . | .
COc1cccc(C(=O)NNC(=O)Cc2ccc(Cl)cc2)c1 | -1% | -4% | 7 | 7 | 21%[10 µM] | .
COc1ccc(NC(=S)NNC(=O)c2ccccc2OC(F)F)cc1 | -8% | -1% | 0 | 0 | 13µM* | 4%
COc1ccc(C(=O)N2CCC[C@@]3(CCN(c4ccccn4)C3)C2)cc1 | -8% | . | . | . | 0% | .
Oc1ccccc1N=Cc1c(O)ccc2ccccc12 | ? | -22% | -14 | -13 | 8.9µM* | ?
O=C(CCCCCn1c(=S)[nH]c2ccc(N3CCOCC3)cc2c1=O)NCc1cccc(Cl)c1 | -2% | 3% | -1 | -3 | 10µM* | 50%
CCSc1ncc(Cl)c(C(=O)Nc2ccccc2OC)n1 | -1% | . | 6 | -2 | -44% | -9%
Cc1ccc(-c2noc(CCC(=O)NCCCN3CCN(c4cccc(Cl)c4)CC3)n2)cc1 | 14µM* | 4% | -12 | -4 | 4µM* | 1%
Cc1ncoc1C(=O)N1CCCC(C(=O)c2cccc3ccccc23)C1 (stereo unspecified) | 16% | 2% | 4 | . | 30% | 1%
O=C(NC(=S)NNC(=O)c1ccccc1O)c1ccccc1 | -8% | . | -75* | -94* | 11µM* | -1%

Screens from PubChem BioAssay.
